The text below walks through data of PubChem BioAssay AID588795 (National Center for Advancing Translational Sciences (NCATS), 2011).

The whole screen tested about 390,000 compounds, of which about 1,400 (0.36%) were called active. Not shown: some 2% with an inconclusive outcome. The call rests on the fitted dose curve; in most records, active means well fitted inhibition curve with a large enough effect; inconclusive means small, poorly fitted or top-dose-only effect; inactive means no such curve, though single readings can be large or run the other way. Shown is part of a subset that was picked to be rich in actives. Entries that show only a call come without a potency.
Potency means the concentration at half of the fitted maximal effect.

In the experiment the target is Flap endonuclease 1 (Homo sapiens) (UniProt P39748). The experiment in a line: qHTS Assay for the Inhibitors of Human Flap endonuclease 1 (FEN1). Further: nearly all actives have a fitted effect of over 65% in size. To be noted: Recombinant FEN1 flap cleavage, fluorescence, 15 min; series mostly up to 114 µM. From the text: The major human flap endonuclease FEN1 is an efficient structure-specific enzyme that recognizes and cleaves a 5'-unannealed DNA flap. It belongs to the RAD2 family nucleases, which are involved in DNA metabolism and are highly conserved in prokaryotes and eukaryotes. FEN1 is a key enzyme in DNA replication, repair and maintenance of genomic stability. 5'-flap removal by FEN1 is critical for Okazaki fragment processing during lagging strand DNA synthesis, long-patch base excision repair (LP BER), and regulating or facilitating recombination events. […] Deletion of the yeast FEN1 gene, i.e. rad27, results in an increased frequency of short DNA (3-32 bp) repeats, micro- and mini-satellite formation, trinucleotide repeat expansion, spontaneous recombination events, and a severe growth defect in association with cell cycle arrest in late S/G2 phase. […] Cells from fen1-/- blastocysts show increased apoptotic cell death after ionizing radiation treatment, and chicken cells lacking the fen1 gene are hypersensitive to DNA alkylating agents, e.g. methylmethane sulfonate (MMS) and N-methyl-N'-nitro-N-nitrosoguanidine (MNNG), as well as hydrogen peroxide.
Sequence of Flap endonuclease 1 (Homo sapiens) (P39748 whole entry, looked up, the tested form may be a part): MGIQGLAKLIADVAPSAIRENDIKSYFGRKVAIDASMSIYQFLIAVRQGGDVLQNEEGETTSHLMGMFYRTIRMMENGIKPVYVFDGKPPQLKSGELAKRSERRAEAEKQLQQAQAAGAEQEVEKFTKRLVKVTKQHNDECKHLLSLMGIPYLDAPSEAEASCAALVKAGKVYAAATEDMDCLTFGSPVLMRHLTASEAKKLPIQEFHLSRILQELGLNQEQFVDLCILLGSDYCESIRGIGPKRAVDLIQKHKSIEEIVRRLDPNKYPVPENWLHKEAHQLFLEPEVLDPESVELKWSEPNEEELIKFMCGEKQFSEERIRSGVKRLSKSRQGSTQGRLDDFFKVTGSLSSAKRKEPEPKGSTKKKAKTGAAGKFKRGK
NIH Chemical Genomics Center [NCGC]
NIH Molecular Libraries Probe Centers Network [MLPCN]
Assay Submitter (PI): David Wilson, National Institute of Aging
Three uL of reagents (buffer in column 3 and 4 as negative control and 10 nM FEN1 in columns 1, 2, and 5-48) were dispensed into 1,536-well black solid-bottomed plate. Compounds (23 nL) were transferred via Kalypsys pin tool equipped with 1536-pin array (10 nL slotted pins, V&P Scientific, San Diego, CA). The plates were then incubated for 15 min at room temperature, and 1 uL substrate (50 nM final concentration) were added to start the reaction read twice at 0 min read and 15 min on ViewLux reader. Throughout the screen, reagent bottle and all liquid lines were chilled and made light-tight to minimize reagent degradation. All screening operations were performed on a fully integrated robotic system (Kalypsys, San Diego, CA) containing one RX-130 and two RX-90 anthropomorphic robotic arms (Staubli, Duncan, SC). Library plates were screened starting from the lowest and proceeding to the highest concentration, and a "double-dipping" step of the highest concentration was required to access higher concentrations of compounds. Vehicle-only plates, with DMSO being pin-transferred to the entire column 5-48 compound area, were inserted uniformly at the beginning and the end of each library in order to monitor for and record any shifts in the background, which can be affected by reagent dispensers or loss in enzyme activity overtime. Screening data was corrected, normalized, and concentration-effect relationships were derived by using publicly-available curve fitting algorithms developed in-house (http://ncgc.nih.gov/pub/openhts). A four parameter Hill equation was fitted to the concentration-response data by minimizing the residual error between the modeled and observed responses.
In the case of `COC(=O)CCCC1=CC2=CC(=O)C(C)(OC(=O)c3cccs3)C(=O)C2=CN1c1cccc(C#N)c1` (stereo not given), the Potency entry is “inactive”.
With `CN(CCC#N)c1ccc(C=O)cc1` the entry was “inactive”; with `Cc1cccc(Oc2c([N+](=O)[O-])c(=O)n(C)c3ccccc23)c1`, 20 µM (active); with `COc1cc(C(=O)Nc2ccc(-n3c(C)nc4ccccc4c3=O)cc2)cc(OC)c1OC`, “inactive”.
With `CCOC(=O)c1c(C)[nH]c(CCC(=O)NCCCN2CCN(c3cccc(Cl)c3)CC2)c1C`, the Potency entry is “inactive”.
Regarding `CN1CCN(/[N+]([O-])=N/Oc2ccc([N+](=O)[O-])cc2[N+](=O)[O-])CC1`, the Potency entry was “inactive”.
Turning to `COc1ccc(Nc2cc(C(=O)NCCCN(C)c3ccccc3)c3ccccc3n2)c(OC)c1`, the Potency entry is “inactive”.
`Cc1ccc2ccc3c(c2n1)NS(=O)(=O)c1ccccc1-3`: the Potency entry was “inactive”.
With `O=C(COC(=O)c1ccc(O)cc1O)NC(=O)c1ccccc1`, the Potency result was “inactive”.
On to `CCCCOc1ccc(C(=O)NO)cc1`, for which the Potency result was “inactive”.
With `O=[N+]([O-])c1ccc(/C=C/c2ccc3cccnc3c2)cc1` the entry was “inactive”; with `O=C1CSC(=S)N1/N=C/c1ccc(O)c([N+](=O)[O-])c1`, 28.2 µM (active); with `CC1(C)CC(=O)c2cc(C(=O)NCc3ccccc3)c(=O)[nH]c2C1`, “inactive”.
For `Cc1ccc(Cn2cnc3c(cnn3C(C)(C)C)c2=O)c(F)c1` the value was “inactive”.
With `CN(C)c1ccc(/C=C/c2c3ccccc3nc3ccccc23)cc1` the entry was “inactive”; with `CCC(=C/c1sc2ccc3ccccc3c2[n+]1C)/C=C1\Sc2ccc3ccccc3c2N1C`, 12.6 µM (active).
As for `COc1ccccc1NC(=O)CSc1oc(-c2ccco2)nc1S(=O)(=O)c1ccc(Br)cc1`, the Potency result is “inactive”.
As for `COc1nc(N=C(N)N)nc2c(C)cccc12`, the Potency was 39.8 µM (active).
For the compound `O=C1CCC[C@@H]2C[C@@]3(C[C@@H]4CCN1[C@H]24)Nc1ccccc1NC3=NCc1ccccc1`, the Potency entry is “inactive”.
With `CC1(C)Cc2ccccc2-c2c[nH]c(=O)n21`, the Potency entry is “inactive”.
With `CO/N=C/c1ccc(N2CCN(C(=O)c3cccc(Cl)c3)CC2)c([N+](=O)[O-])c1` the entry was “inactive”.
For `CC(=O)OC1CCC2(C)C(=CCC3C4CC(=O)N(O)C(=O)C4(C)CCC32)C1` (stereo not given) the value was 3.16 µM (active); for `C[C@@H]1CC[C@@]2(OC1)O[C@H]1C[C@H]3[C@@H]4CC=C5C[C@@H](O)[C@H](O)C[C@]5(C)C4CC[C@]3(C)[C@H]1[C@@H]2C` (stereo not given in full), “inactive”.
With `CO[C@H]1O[C@@H]2O[C@@]3(C)CC[C@@H]4[C@@H](C)CC[C@@H]([C@H]1C)[C@@]24OO3` the entry was “inactive”; with `Cc1cccc(-c2nnc(SC(C)C(=O)Nc3ccccc3)n2C)c1` (stereo not given), “inactive”.
On to `CC(=O)Nc1cccc(C(=O)OCC(=O)c2ccc3c(c2)OCO3)c1`, for which the Potency result was “inactive”.
For `Clc1cccc[n+]1CCCC[n+]1ccccc1Cl` the value was 79.4 µM (active); for `Cn1nnc2c(N3CCN(c4ccccc4)CC3)ncnc21`, “inactive”; for `Cc1nc(/N=C(\N)NC(=O)NC2CCCCC2)nc2ccccc12`, “inactive”.
As for `CN1C(=O)/C(=C/c2ccco2)SC1=Nc1cccc(C(=O)O)c1`, the Potency is 50.1 µM (active).
For `SCc1nc2ccc(Cl)cc2[nH]1` the value was “inactive”; for `C=CCNC(=O)c1ccc2nc(-c3ccco3)c(-c3ccco3)nc2c1`, “inactive”; for `OCC(O)C(O)C(O)C(O)C=Nc1ccc(/C=C/c2ccnc3ccccc23)cc1` (stereo not given), “inactive”.
With `COc1cccc2sc3cc(NCC[C@@H]4CCCN4C)ccc3c(=O)c12` the figure was 50.1 µM (active).
For `CC1(OC(=O)CCc2ccccc2)C(=O)C=C2C=C(c3ccc(C#N)cc3)N(CCc3ccccn3)C=C2C1=O` (stereo not given) the value was “inactive”.
For `CN(C)c1ccc(/C=C2\C=Cc3ccccc32)cc1Br`, the Potency entry was “inactive”.
In the case of `C[C@]12CC[C@H](O)CC1=CCC1C2CC[C@@]2(C)C1CC[C@@H]2NC(=O)CCC(=O)O` (stereo not given in full), the Potency entry is “inactive”.
For `CC(C)(C)C1CCC(NC(=O)c2cnn3c2NC(=C2CC2)C=C3C(F)F)CC1` (stereo not given) the value was “inactive”; for `c1ccc(Cn2nnc3c(N4CCCCC4)ncnc32)cc1`, “inactive”; for `CCN(CC)/[N+]([O-])=N/OCOC(=O)Cc1c(C)n(C(=O)c2ccc(Cl)cc2)c2ccc(OC)cc12`, “inactive”.
As to `CCOC(=O)c1[nH]c2ccc(OC)cc2c1NC(=O)N1CCOCC1`, the Potency entry is “inactive”.
For `CC1=NN(c2ccc(Cl)c(C(=O)O)c2)C(=O)/C1=C/c1ccc(-c2ccccc2[N+](=O)[O-])o1` the value was 28.2 µM (active); for `O=C(COc1ccccc1C(=O)Nc1ccccc1)Nc1cccc(F)c1`, “inactive”.
Take `COc1cc2nc(Cl)nc(NC3CC3)c2cc1OC`: the Potency result was “inactive”.
As for `CCc1ccc(NC(=O)CN2C(=O)C(c3ccccc3)=NC23CCCCCC3)cc1`, the Potency result was “inactive”.
With `CC(=O)c1ccc[n+](C(C)CCC(C)[n+]2cccc(C(C)=O)c2)c1` (stereo not given) the entry was “inactive”; with `Cc1ccc(C)c(Nc2nnc(-c3ccc(C)c(S(=O)(=O)N4CCCCC4)c3)c3ccccc23)c1`, 89.1 µM (active); with `CCOc1ccccc1N(CC)C(=O)Nc1cn(C)c(=O)c2ccccc12`, “inactive”.
Turning to `Cc1ccc(C=O)cc1Cl`, the Potency entry is “inactive”.
With `COc1ccc(CCNc2ncnc3c2cnn3-c2ccc(C)cc2)cc1` the entry was “inactive”; with `CCc1cnc2c(c1SCC(=O)c1ccccc1)c(=O)n(C)c(=O)n2C`, “inactive”.
With `COc1c(O)cc2oc(-c3ccc(O)c(O)c3)cc(=O)c2c1O` the figure was 17.8 µM (active); with `COc1ccc2[nH]c3c(C)c4cc[n+](C)cc4c(C)c3c2c1`, 2.24 µM (active).
For `COc1cccc(/C=N/Nc2ccc(S(=O)(=O)Nc3ccccc3C(=O)O)cc2[N+](=O)[O-])c1O`, the Potency was 79.4 µM (active).
For the compound `COc1ccccc1Nc1cc(C(=O)NCCCN(C)C2CCCCC2)c2ccccc2n1`, the Potency entry is “inactive”.
With `Cc1ccc(-c2cc(N)n(Cc3cccc(Cl)c3)n2)cc1` the entry was “inactive”; with `CCN(CC)C(=O)CSC(Nc1cccc(F)c1)=C(C#N)C#N`, “inactive”; with `Cc1ccc(NC2=C(c3ccc(C(F)(F)F)cc3)C(=O)c3ccccc32)cc1F`, “inactive”.
As to `CCOC(=O)COc1cc(OCC(=O)OCC)c2c(=O)cc(-c3ccccc3)oc2c1`, the Potency entry was “inactive”.
On to `CCOc1ccc(NC(=O)c2ncoc2-c2ccco2)cc1`, for which the Potency result was “inactive”.
For `COc1ccccc1NC(=O)Nc1nnc(Cc2ccc(F)cc2)s1` the value was “inactive”.
For `CCCCOc1ccc(CN2C(=O)C(=O)c3cc(Br)cc(C)c32)cc1OC` the value was “inactive”.
In the case of `Cc1ccc(-c2nn(-c3ccccc3)cc2/C=C2\SC(=S)N(CCCCCC(=O)O)C2=O)o1`, the Potency was 31.6 µM (active).
Take `CCOc1cccc(/C=N/N2C(=O)CSC2=S)c1O`: the Potency result is “inactive”.
For `Nc1ccccc1SC(C[N+](=O)[O-])c1ccccc1` (stereo not given) the value was 15.8 µM (active).
